Data from PubChem BioAssay (NCATS).
Inconclusive results are not listed. Activity calls are given as the source filed them. Unless noted, calls follow the shape of the dose curve; as a rule, active = well fitted curve in the direction sought with a large enough effect; inconclusive = small, poorly fitted or top-dose-only effect, or another doubt; inactive = no such curve, though single readings can be large; an effect the other way counts as inactive or inconclusive.

Key:
[1] = molecular target: Alpha-galactosidase (Coffea arabica) (UniProt Q42656); experiment: Counterscreen for Glucocerebrosidase Inhibitors: qHTS Assay for Coffee Bean alpha-Galactosidase at pH 4.5 (AID 957); also: series mostly up to about 77 µM
Chain of Alpha-galactosidase (Coffea arabica) (Q42656 whole entry, looked up): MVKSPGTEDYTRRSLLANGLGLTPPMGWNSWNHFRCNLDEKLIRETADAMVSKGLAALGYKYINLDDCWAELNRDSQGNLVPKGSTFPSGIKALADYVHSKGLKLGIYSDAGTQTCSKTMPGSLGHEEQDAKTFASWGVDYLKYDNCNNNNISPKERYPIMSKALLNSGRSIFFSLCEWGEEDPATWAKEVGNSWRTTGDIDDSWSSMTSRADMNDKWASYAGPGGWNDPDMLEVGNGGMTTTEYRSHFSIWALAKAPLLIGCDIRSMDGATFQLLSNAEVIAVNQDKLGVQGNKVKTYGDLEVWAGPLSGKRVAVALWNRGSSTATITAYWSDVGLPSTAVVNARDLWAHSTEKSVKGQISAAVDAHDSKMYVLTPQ
Summary of the method: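 Green coffee bean enzyme (2 nM final) was incubated with compounds (0.7 nM to 77 uM) and 4-methylumbelliferyl alpha-D-galactopyranoside (80 uM final) in 50 mM citric acid, 0.005% Tween-20, pH 4.5, 20 min at room temperature; AC50 from Hill fits.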

[2] = molecular target: Alpha-galactosidase (Coffea arabica) (UniProt Q42656); experiment: Counterscreen for Glucocerebrosidase Inhibitors: qHTS Assay for Coffee Bean alpha-Galactosidase at pH 5.9 (AID 998)
Summary of the method: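 Compounds were titrated from 0.7 nM to 77 uM against green coffee bean alpha-galactosidase (2 nM) using 80 uM fluorogenic 4-methylumbelliferyl substrate. After 20 min at room temperature, reactions were stopped at pH 10 and read by fluorescence.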

[3] = Validation screen for inhibitors of Lassa infection (AID 463096; calls by dose curve)
[4] = Inducers of the Endoplasmic Reticulum Stress Response (ERSR) in human glioma: Validation (AID 504836)
Summary of the method: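 ERSR induction read as luciferase luminescence (Bright-Glo, 10 min at room temperature) in stably transfected human U87-MG glioma cells exposed to compounds for 16 h, using GRP78 as sensor.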

[5] = qHTS for Inhibitors of the Functional Ribonucleoprotein Complex (vRNP) of Lassa (LASV) Arenavirus: LASV Primary Screen - GLuc reporter signal (AID 1347082; calls by dose curve; tested in HEK293 reporter line; also: series mostly up to about 57 µM; nearly all actives have a fitted effect of over 60% in size)
[6] = qHTS for Inhibitors of the Functional Ribonucleoprotein Complex (vRNP) of Lassa (LASV) Arenavirus: Viability assay - alamar blue signal for LASV Primary Screen (AID 1347083; calls by dose curve; tested in HEK293 reporter line; also: series mostly up to about 57 µM; nearly all actives have a fitted effect of over 80% in size)
[7] = qHTS for Inhibitors of the Functional Ribonucleoprotein Complex (vRNP) of Lymphocytic Choriomeningitis Arenaviruses (LCMV): Viability assay - alamar blue signal for LCMV Primary Screen (AID 1347085; calls by dose curve; tested in HEK293 reporter line; also: series mostly up to about 57 µM; nearly all actives have a fitted effect of over 80% in size)
[8] = molecular target: Nucleoprotein (Lymphocytic choriomeningitis virus (strain Armstrong)) (UniProt P09992); experiment: qHTS for Inhibitors of the Functional Ribonucleoprotein Complex (vRNP) of Lymphocytic Choriomeningitis Arenaviruses (LCMV): LCMV Primary Screen - GLuc reporter signal (AID 1347086; calls by dose curve; also: series mostly up to about 57 µM; nearly all actives have a fitted effect of over 70% in size)
Chain of Nucleoprotein (Lymphocytic choriomeningitis virus (strain Armstrong)) (P09992 whole entry, looked up): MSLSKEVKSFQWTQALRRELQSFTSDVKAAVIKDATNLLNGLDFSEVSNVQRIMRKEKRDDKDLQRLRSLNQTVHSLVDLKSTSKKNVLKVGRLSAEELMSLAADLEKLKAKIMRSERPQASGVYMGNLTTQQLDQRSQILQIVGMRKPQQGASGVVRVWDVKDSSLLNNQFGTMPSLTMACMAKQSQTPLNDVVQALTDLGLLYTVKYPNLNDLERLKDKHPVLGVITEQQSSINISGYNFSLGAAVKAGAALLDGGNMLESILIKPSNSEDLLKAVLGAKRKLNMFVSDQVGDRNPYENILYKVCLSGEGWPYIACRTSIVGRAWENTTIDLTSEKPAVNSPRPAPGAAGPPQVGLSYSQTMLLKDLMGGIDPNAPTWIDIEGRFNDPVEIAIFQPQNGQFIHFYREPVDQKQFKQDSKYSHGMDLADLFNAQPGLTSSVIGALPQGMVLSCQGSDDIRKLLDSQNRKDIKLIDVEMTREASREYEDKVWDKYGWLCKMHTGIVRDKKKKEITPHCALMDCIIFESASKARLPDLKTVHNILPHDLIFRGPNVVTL

Measured: Potency

O=C(O)C1=CCCN(CCON=C(c2ccccc2)c2ccccc2)C1
inactive: all assays above

COc1ccc2c(c1)c(CC(=O)O)c(C)n2Cc1ccc(Cl)cc1
inactive: all assays above

Cn1c(=O)c2[nH]c(-c3ccc(S(=O)(=O)O)cc3)nc2n(C)c1=O
inactive: all assays above

COc1ccc(C(=O)NCc2cccnc2)cc1C(=O)NCc1cccnc1
inactive: all assays above

NC1(C(=O)O)CC1
inactive: all assays above

CCCCN1CCC(n2c(=O)[nH]c3ccccc32)CC1
inactive: all assays above

O=C(O)/C(=C/c1c(C(=O)O)[nH]c2cc(Cl)cc(Cl)c12)c1ccccc1
inactive: all assays above

Cc1ccc([N+](=O)[O-])cc1S(=O)(=O)N(C)C
inactive: all assays above

COC(=O)c1c(C)[nH]c(C)c1C(=O)c1ccccc1Cc1ccccc1
inactive: all assays above

CC(=O)N[C@@H](Cc1c[nH]c2ccccc12)C(=O)OCc1cc(C(F)(F)F)cc(C(F)(F)F)c1
inactive: all assays above

COc1ccc(-c2ccc(N)[n+](CCCC(=O)O)n2)cc1
inactive: all assays above

CCSC(=N)N
inactive: all assays above

C#CCn1c(=O)c2c(ncn2C)n(C)c1=O
inactive: all assays above

CN(C)C(N)=NCCC[C@H](N)C(=O)O
inactive: all assays above

Cc1ccc2c(c1)C(N1CCN(C)CC1)=Nc1cccnc1N2
inactive: all assays above

NCCCCCCCCCCN
inactive: all assays above

NC(N)=NCCCCN=C(N)N
inactive: all assays above

CC(=O)NNC(=O)N1Cc2ccccc2Oc2ccc(Cl)cc21
inactive: all assays above

CCCn1c(=O)c2[nH]c(C3CCCC3)nc2n(CCC)c1=O
inactive: all assays above

N#C/C(=C\c1c[nH]c2ccccc12)C(=O)c1ccc(O)c(O)c1
inactive: all assays above

COc1cc(N)c(Cl)cc1C(=O)OCCN1CCCCC1
inactive: all assays above

COc1cc(/C=C(\C#N)C(=O)c2ccc(O)c(O)c2)cc(I)c1O
inactive: all assays above

Cc1nc2c(OCc3ccccc3)cccn2c1CC#N
inactive: all assays above

O=C(O)c1ccccc1Nc1ccccc1
inactive: all assays above

NC(=O)CNCCC(c1ccccc1)c1ccccc1
inactive: all assays above

O=c1onc2cnc3ccccc3n12
inactive: all assays above

NCCCS(=O)(=O)O
inactive: all assays above

CCCCCCCC/C=C\CCCCCCCC(=O)NCCO
inactive: all assays above
